Screens: PubChem BioAssay, National Center for Advancing Translational Sciences (NCATS)
CCT chaperon mod – changes cytosolic chaperonin activity | AID 651819 | activity change, % (no concentration beside the values), hits read low | hit rate 0.3% among 360,000 | purified chaperonin ATPase assay, HTRF ADP detection, 30 min; in the data active = activity change below about -30%
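Enzyme 40 or 20 nM (batch-dependent) in Tris pH 7.4/KCl/MgCl2/DTT; cpd 76 uM single point; ATP 10 uM; 30 min 37 °C; Transcreener ADP HTRF detection, 30 min RT; ratio 665/615.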
CtBP-E1A inh – inhibitors of CtBP/E1A interaction; AlphaScreen GST-E1A/His-CtBP binding, 1536-well; hits give low values; activity change, % (concentration not given with the values); hit rate 0.49% among 340,000
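Homogeneous bead-based format: GST-tagged E1A captured on glutathione donor beads, His-tagged CtBP on nickel acceptor beads; compounds precede bead addition by 2 h at 37 °C.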
Six1-Eya2 inh – blocks human Six1 binding to Eya2. hit rate 0.56% among 360,000. Q15475+O00167. AlphaScreen GST-Six1/His-Eya2 binding, biochemical; hits give low values. AID 651725. activity change, % (no concentration beside the values)
Target sequence (O00167 whole entry, looked up): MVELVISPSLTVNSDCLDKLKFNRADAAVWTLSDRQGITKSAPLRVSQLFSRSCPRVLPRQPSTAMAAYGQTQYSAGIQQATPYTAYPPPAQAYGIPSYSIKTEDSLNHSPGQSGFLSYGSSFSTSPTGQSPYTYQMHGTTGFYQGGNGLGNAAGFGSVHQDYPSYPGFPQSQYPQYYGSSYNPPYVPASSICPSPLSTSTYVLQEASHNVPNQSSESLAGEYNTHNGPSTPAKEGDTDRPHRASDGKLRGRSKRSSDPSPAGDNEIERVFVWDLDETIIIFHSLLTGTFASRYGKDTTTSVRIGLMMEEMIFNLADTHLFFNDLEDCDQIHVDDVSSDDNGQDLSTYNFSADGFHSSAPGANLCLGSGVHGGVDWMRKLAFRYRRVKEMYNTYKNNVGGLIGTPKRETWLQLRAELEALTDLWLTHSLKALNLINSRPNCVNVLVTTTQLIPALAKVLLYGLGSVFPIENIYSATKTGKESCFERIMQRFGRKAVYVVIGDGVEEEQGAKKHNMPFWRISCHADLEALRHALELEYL
Target sequence (Q15475 whole entry, looked up): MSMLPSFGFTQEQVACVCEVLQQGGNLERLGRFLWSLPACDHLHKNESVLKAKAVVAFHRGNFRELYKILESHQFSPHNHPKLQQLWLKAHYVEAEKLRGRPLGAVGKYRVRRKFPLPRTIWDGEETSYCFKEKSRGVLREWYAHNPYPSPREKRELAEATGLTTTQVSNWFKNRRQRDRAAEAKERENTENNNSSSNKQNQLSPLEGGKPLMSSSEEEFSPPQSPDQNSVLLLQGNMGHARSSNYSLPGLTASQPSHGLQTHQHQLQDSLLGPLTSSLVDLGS
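Six1/Eya2 binding was read as AlphaScreen signal after compounds were pinned into GST-Six1 plus His-tagged Eya2 (5X stock 250/500 nM) in pH 8.0 Tris/NaCl/TCEP buffer, beads added, then incubated 1 h, 37 C, dark.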
Akt phos inh – Akt phosphorylation inhibition. Neuro2A IGF-stimulated pAkt S473 HTRF, 20 min; hits give low values. hit rate 0.32% among 360,000. activity change, % for hits at 50 µM; in the data active = activity change below about -80%; inconclusive = mostly about -51% to -80%
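Neuro2A cells (4,500/well, DMEM with 0.5% FBS) were treated with compound at a single 50 µM final concentration, stimulated with 6 nM IGF for 20 min at 37 °C, and lysed. Phospho-Akt Ser473 was read by HTRF as 665/615 ratio ×10^4.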
Starred values were filed as active, the others as inactive; i = inactive; ? = inconclusive; . = no result given. Sampled rows, rich in hits. Any-hit rate of the full collection: about 1.2%. Cut-off read from the data, not from the text of the source, unless noted: active = activity change below about -65%; inconclusive = mostly about -30% to -63%; inactive = weaker than that. % is set by controls: 0 for no effect and ±100 for the full control effect.

SMILES	CCT chaperon mod	CtBP-E1A inh	Six1-Eya2 inh	Akt phos inh
NCCCC[C@@H]1NC(=O)c2cc([N+](=O)[O-])cc(I)c2SC[C@@H](C(N)=O)NC(=O)[C@H](Cc2ccc(O)cc2)NC1=O	1	.	-8	i
C[C@H](NS(=O)(=O)c1ccc2c(c1)OCCCO2)C(=O)N1CCN(Cc2ccc(C#N)cc2)CC1	-1	10	-3	i
COc1ccc2cc(C3(C)NC(=O)N(CC(=O)NCC(F)(F)F)C3=O)ccc2c1 (stereo not given)	-33*	-4	-3	i
CCOC(=O)c1[nH]c2cc(OC)c(OC)cc2c1NC(=O)C(C)N1CCN(Cc2ccccc2)CC1 (stereo not given)	-1	-65*	?	i
O=C(N/N=C/c1sc2ccccc2c1O)c1cccc2ccccc12	-1	?	?	i
Cc1nc2ccccc2c(=O)n1NC(=O)Cc1ccc(Br)cc1	3	4	0	-81%*
Cc1cc(N2CCCCCC2)nc(-c2ccccc2O)n1	-3	11	-19	-91%*
CC(C)[C@H](NC(N)=O)C(=O)Nc1cccc(S(=O)(=O)N2CCOCC2)c1	2	15	3	i
CCCCC(=O)Nc1ccc(NC(=O)c2cc(OC)c(OC)c(OC)c2)cn1	-3	3	-6	i
C=CCNC(=O)/C(=C\c1ccc(OC)cc1)NC(=O)c1ccc([N+](=O)[O-])cc1	-35*	3	7	i
C[C@H](CO)N1C[C@H](C)[C@@H](CN(C)C(=O)Nc2ccccc2)Oc2ccc(NC(=O)Nc3ccccc3)cc2C1=O	-44*	?	?	i
O=C(COC(=O)Cc1c(F)cccc1Cl)NNC(=O)c1ccccc1	1	.	-1	i
c1ccc(-c2nc(NCCCn3ccnc3)c3oc4ccccc4c3n2)cc1	-2	-68*	?	i
COc1cccc(/C=N/Nc2cc(-n3nc(C)cc3-c3ccccc3)ncn2)c1O	2	4	?	i
CN1CCN(C(c2cccnc2)c2ccc3cccnc3c2O)CC1 (stereo not given)	0	-81*	-90*	i
CC(C)(C)[C@@H]1CCC(=O)N(CC[C@H](Sc2ccccc2)c2ccccc2)CC1	2	.	14	i
COc1cccc(CNc2ccc(S(=O)(=O)Nc3nccs3)cc2)c1O	-2	-25	-22	i
CCN1N=C(c2ccccc2)Cn2c1nc1ccccc12	-1	31	44	-107%*
COc1cccc(/C=N/NC(=O)c2c(-c3ccccc3)noc2C)c1O	1	-91*	-90*	i
CCCCOC(=O)Nc1ccc(OC)cc1S(=O)(=O)N1CCOCC1	-1	8	-3	-110%*
COc1cccc(/C=N/NC(=O)C(=O)N/N=C/c2cccc(OC)c2O)c1O	0	?	?	i
COC(=O)c1ccc(NC(=S)N2CCN(C(=O)c3ccco3)CC2)cc1	-40*	-2	1	i
O=C1NC2NC(=O)N(C(Cc3ccccc3)C(=O)O)C2N1 (stereo not given)	1	18	2	i
Cc1nc(SCC(=O)NCCc2ccccc2)c2oc3ccccc3c2n1	-1	-11	0	i
Cc1nc(NC(=S)NC(=O)c2ccccc2)sc1C	-33*	-23	1	i
SMILES	CCT chaperon mod	CtBP-E1A inh	Six1-Eya2 inh	Akt phos inh
CC1(C)C2CCC1(C)C(OCCNCCOC(=O)Nc1ccccc1)C2 (stereo not given)	-40*	1	5	i
Cc1ccccc1/C=N/N1CCN(c2ccccc2)CC1	0	?	?	i
COc1cccc(/C=N/NC(=O)c2ccncc2)c1OC(=O)c1ccc(Br)cc1	0	-81*	?	i
COC(=O)c1cc(CN2CCN(c3ccccc3)CC2)ccc1O	1	.	-3	i
COc1ccc(/C=C(\C)C(=O)c2c(C)cc(C)[nH]c2=O)cc1	2	0	12	i
Cc1ccccc1CSCCNS(C)(=O)=O	-1	1	3	i
O=c1[nH]c(N/N=C/c2ccc(O)cc2)nc2ccccc12	2	-68*	?	i
COc1cccc(-c2cnc3c(NC=O)cc(-c4ccc(OC)cc4OC)cn23)c1	-35*	-22	-11	i
Cc1cccc(C)c1OCc1nnc(SCC(=O)Nc2nccs2)o1	1	-91*	-85*	i
O=c1c(CN2CCN(c3ccccn3)CC2)coc2ccccc12	1	-6	12	i
Cc1cc(C)c(NC(=O)C2CCCN2C)c(C)c1 (stereo not given)	1	4	0	-101%*
O=C(COC(=O)C1COc2ccccc2O1)NC(=O)NC1CCCC1 (stereo not given)	-4	0	-9	-98%*
Cc1ccc(-c2cnn(-c3cccc(C(F)(F)F)c3)c2N)cc1	-2	8	0	i
COC(=O)c1cnn(C(=O)c2cc(OC)ccc2Br)c1N	-1	3	0	i
CCNC(=O)C1(C)CCCN(Cc2noc(-c3c(C)noc3C)n2)C1 (stereo not given)	1	-1	-1	i
Cc1nc(C)c(-c2csc(Nc3ccc(O)c(C(=O)O)c3)n2)s1	-1	-28	-71*	i
Cc1nc2c(-c3ccccc3)c(C)[nH]n2c(=O)c1Cc1ccccc1	-3	.	?	i
CCCn1ncc(CN2CCC(n3nccc3NC(=O)CCc3ccccc3)CC2)c1C	-2	0	4	i
COc1ccc(OC)c(/C=C(\C)C(=O)c2c(C)cc(C)[nH]c2=O)c1	-42*	-9	1	i
O=C(NN=Cc1cc([N+](=O)[O-])ccc1O)c1cccc2ccccc12	1	-3	-92*	i
CN(C)c1ccc(N=Nc2ccc(S(N)(=O)=O)cc2)cc1	-9	-7	-15	i
O=C(O)CCC(=O)Nc1ccc(NC(=O)c2ccc(Cl)cc2Cl)c(Cl)c1	-135*	.	-2	i
COc1ccc(C(N)c2csc(Nc3ccc(C(=O)NCCCO)cn3)n2)cc1 (stereo not given)	0	-79*	-76*	i
CCOc1ccccc1N1CC(C(=O)Nc2ccc(C(=O)O)cc2)CC1=O (stereo not given)	-3	2	7	-112%*
Cc1ccc(NC(=O)C2CCN(C(=O)c3ccco3)CC2)cc1C	-3	-9	-4	i
SMILES	CCT chaperon mod	CtBP-E1A inh	Six1-Eya2 inh	Akt phos inh
COc1ccc(N(CC(=O)O)S(=O)(=O)c2cccnc2)cc1	-2	7	3	i
CC(C)(C)n1nnnc1C(c1ccccc1)N1CCCN(Cc2ccc(F)cc2)CC1 (stereo not given)	1	-2	1	i
N#CC1(NC(=O)COc2cccnc2[N+](=O)[O-])CCCCC1	-38*	-3	9	i
CC(C)C1NC2(C(=O)c3ccccc3C2=O)C2C(=O)N(c3ccc(F)cc3)C(=O)C12 (stereo not given)	-2	-10	-7	-120%*
COC1=C(Nc2ccc(C)cc2)C(=O)c2ccccc2C1=O	-2	-90*	-86*	i
COc1cc(NS(=O)(=O)c2ccc(NC(=O)COc3cccc(C)c3)cc2)nc(OC)n1	-5	-2	-2	i
Cn1nc(C(=O)OCc2ccc(F)cc2)c2ccccc2c1=O	-37*	-24	-20	i
